Measured values as given in ChEMBL document CHEMBL3988442, “University of Dundee, Small-Polar-MMV Screening Library” (2021).

These molecules were tested against T1, Aspartate--tRNA(Asp/Asn) ligase (Mycobacterium tuberculosis (strain ATCC 25618 / H37Rv)) (UniProt P9WFW3) (assay: Assay for Asp RNA synthetase-1 from Mycobacterium tuberculosis). Conditions: 30 µM.
T1 sequence (whole entry): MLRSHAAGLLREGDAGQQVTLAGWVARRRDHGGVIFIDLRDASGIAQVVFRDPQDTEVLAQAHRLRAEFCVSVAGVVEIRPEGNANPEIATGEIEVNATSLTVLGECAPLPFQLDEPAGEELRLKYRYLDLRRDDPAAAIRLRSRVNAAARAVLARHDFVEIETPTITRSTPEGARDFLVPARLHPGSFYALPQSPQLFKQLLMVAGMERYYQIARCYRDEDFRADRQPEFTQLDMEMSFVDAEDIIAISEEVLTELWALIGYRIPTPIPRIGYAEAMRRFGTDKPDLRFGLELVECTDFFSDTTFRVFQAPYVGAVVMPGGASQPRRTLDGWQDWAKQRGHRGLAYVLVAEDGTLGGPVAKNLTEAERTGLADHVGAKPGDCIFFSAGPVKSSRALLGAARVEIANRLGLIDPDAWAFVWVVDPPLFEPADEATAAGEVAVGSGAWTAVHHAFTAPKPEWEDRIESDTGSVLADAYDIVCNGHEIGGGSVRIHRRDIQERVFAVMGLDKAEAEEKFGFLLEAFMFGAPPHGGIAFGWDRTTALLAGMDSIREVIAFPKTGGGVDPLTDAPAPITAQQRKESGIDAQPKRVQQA
Format: functional
Design: scale not given: in the data most compounds retested in dose-response had high values

How did the Percent Effect turn out when `O=C(CCc1cc2n(n1)CCCN(Cc1ccccc1F)C2)NC1CC1` was run?
The Percent Effect was -1.95%.

How did the Percent Effect turn out when `O=C(NCC1CC1)[C@H]1C[C@@H]2CCN(Cc3nccs3)C[C@@H]2O1` was run?
The Percent Effect was -3.13%.

With `Cc1nc(CN2CCCC(NCc3ccsc3)C2)no1` (stereo not given) as the molecule, how does the Percent Effect read?
Its Percent Effect is 3.1%.

Which Percent Effect does the source give for `Fc1cccc(CN2CCC(c3n[nH]c4ncccc34)CC2)c1F` here?
The Percent Effect was -3.17%.

Which Percent Effect does the source give for `CC(C)NC(=O)CC1COC2(CCN(Cc3ccccc3)CC2)C1` (stereo not given) here?
The Percent Effect was -2.02%.

How did the Percent Effect turn out when `O=C(CN1CCOC(Cn2cccn2)C1)Nc1nncs1` (stereo not given) was run?
The Percent Effect was -1.58%.

With `O=C(O)c1cc2c(nc1O)CC(c1cccc(Cl)c1)CC2=O` (stereo not given) as the molecule, how does the Percent Effect read?
The Percent Effect was 0.494%.

Which Percent Effect does the source give for `CC(C)Cc1noc(CN2CCN(CCO)CC2)n1` here?
The Percent Effect was -3.95%.

With `CCN(CC)CCNc1ncc(-c2cc(C)no2)c(-c2ccoc2C)n1` as the molecule, how does the Percent Effect read?
Its Percent Effect is 2.28%.

Which Percent Effect does the source give for `CCC1CCCCN1C(=O)c1ccc2[nH]nnc2c1` (stereo not given) here?
Its Percent Effect is 6.94%.

Which Percent Effect does the source give for `O=C(Cc1csc(-c2nnc[nH]2)n1)N1CCCC1Cn1cccn1` (stereo not given) here?
The Percent Effect was -4.54%.

For `COC[C@@]12CC[C@@H](N3CCOCC3)C[C@H]1CCN(c1ncccn1)C2`, which Percent Effect is on record?
The Percent Effect was -4.45%.

With `O=C(Cc1cccs1)N1C[C@@H]2COC[C@]2(COc2cccnc2)C1` as the molecule, how does the Percent Effect read?
The Percent Effect was -6.32%.

For `COc1ccc2c(c1)C1(CCN(Cc3ccncc3)CC1)N(C)CC2`, which Percent Effect is on record?
Its Percent Effect is 2.26%.

Which Percent Effect does the source give for `Cc1ccc(-c2nc(CN3CCC(C(=O)N(C)C)CC3)cs2)o1` here?
The Percent Effect was 4.21%.

Which Percent Effect does the source give for `CCOc1cccc2c1OCC(C(=O)NS(=O)(=O)c1ccc(Cl)cc1)=C2` here?
Its Percent Effect is 0.459%.

`Cn1ccc(CN2CCC(Oc3ccccc3)CC2)cc1=O` was tested. Which Percent Effect did it give?
Its Percent Effect is -1.21%.

With `CNC(=O)Nc1cc(-c2ccc(Br)cc2)nn1CCO` as the molecule, how does the Percent Effect read?
Its Percent Effect is -3.53%.

Which Percent Effect does the source give for `COc1ccc(C(=O)N(C)Cc2nnc3ccccn23)c(OC)c1` here?
Its Percent Effect is 0.49%.

For `CCc1n[nH]c(C2CN(C(=O)CCc3cccs3)CCO2)n1` (stereo not given), which Percent Effect is on record?
The Percent Effect was -2.02%.

Which Percent Effect does the source give for `CN(C)S(=O)(=O)N1CC[C@@H]2CN(Cc3cnn(C)c3)C[C@@H]2C1` here?
The Percent Effect was 6.22%.

`CC(C)N1CCO[C@H]2CN(C(=O)c3ccc(N(C)C)cc3)C[C@H]21` was tested. Which Percent Effect did it give?
Its Percent Effect is 2.49%.

`CCc1nc2n(n1)CC(NCC(=O)Nc1ccc(Cl)cn1)CC2` (stereo not given) was tested. Which Percent Effect did it give?
The Percent Effect was 0.314%.

For `Cc1cc(N2CCC3(CCC(=O)N(CC4CC4)C3)CC2)nc(N)n1`, which Percent Effect is on record?
The Percent Effect was -0.719%.

Which Percent Effect does the source give for `O=C1N(CC2CC2)CCC12CCN(c1ncccn1)CC2` here?
Its Percent Effect is 3.3%.

`CCc1ncc2c(n1)CN(CC(=O)Nc1ccc(Cl)cn1)CC2` was tested. Which Percent Effect did it give?
The Percent Effect was 0.367%.

Which Percent Effect does the source give for `Cc1cn[nH]c1C1CCCCN1C(=O)CCN1CCCCCC1` (stereo not given) here?
Its Percent Effect is 8.57%.

How did the Percent Effect turn out when `COCCn1cc2c(n1)C(CNCc1ccc(F)cc1)OCC2` (stereo not given) was run?
Its Percent Effect is 1.2%.

For `C[C@@H]1CN(C(=O)c2ccc(C#N)nc2)CC[C@@]1(O)C1CCOCC1`, which Percent Effect is on record?
The Percent Effect was -2.71%.

For `CCc1ccc(CN2CCC3(CC2)NC(=O)CC3c2ccncc2)o1` (stereo not given), which Percent Effect is on record?
Its Percent Effect is 7.7%.

With `Cc1cnn(CCNCc2csc(-c3cccs3)n2)c1` as the molecule, how does the Percent Effect read?
The Percent Effect was -6.55%.

With `Cc1ccc(C(=O)N2CCC(Oc3ccc(F)cc3F)CC2)c(=O)[nH]1` as the molecule, how does the Percent Effect read?
The Percent Effect was -4.97%.

For `CN(Cc1cc(-c2ccccc2)no1)C1CCCN(c2cccnn2)C1` (stereo not given), which Percent Effect is on record?
The Percent Effect was -2.03%.

With `CCNC(=O)CCc1c(C)nc2cc(O)nn2c1C` as the molecule, how does the Percent Effect read?
The Percent Effect was 4.16%.

`COc1ccccc1OCC(=O)NS(=O)(=O)c1ccc(C)s1` was tested. Which Percent Effect did it give?
The Percent Effect was -0.394%.

How did the Percent Effect turn out when `COCCC(=O)N1CCn2c(COCC3CC3)cnc2C1C` (stereo not given) was run?
Its Percent Effect is 3.62%.

Which Percent Effect does the source give for `CCc1n[nH]c(C2CN(C(=O)c3ncoc3C(C)C)CCO2)n1` (stereo not given) here?
Its Percent Effect is 2.8%.

`CCc1noc(C(C)N(C)CC(=O)Nc2cccc(C)n2)n1` (stereo not given) was tested. Which Percent Effect did it give?
Its Percent Effect is -1.61%.

How did the Percent Effect turn out when `CN1CC(=O)N(c2cnn(C)c2)CC12CCN(Cc1nccn1C)C2` (stereo not given) was run?
Its Percent Effect is -3.88%.

With `CC(=O)NCCNC(=O)CN1CCN(Cc2nccn2C)C(C)C1` (stereo not given) as the molecule, how does the Percent Effect read?
Its Percent Effect is 2.19%.
